Screening data deposited in PubChem BioAssay by National Center for Advancing Translational Sciences (NCATS).
HT1080NT lethal: qHTS for induction of synthetic lethality in tumor cells producing 2HG: qHTS for the HT-1080-NT fibrosarcoma cell line; HT-1080-NT fibrosarcoma viability, CellTiter-Glo ATP luminescence, 48 h; Potency, µM (doses to about 46.1 µM), most hits filed as cytotoxic; actives 1.6% (n = 360,000); AID 686970, 2013;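 also: NT is the 2HG producing partner of a matched IDH1 knockdown line; nearly all actives have a fitted effect of over 55% in size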
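Fibrosarcoma NT cells, 750 per well in 5% FBS RPMI, were exposed to compound for 48 hours. Viability: CellTiter-Glo luminescence.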
HT1080 IDH1KD tx: qHTS for induction of synthetic lethality in tumor cells producing 2HG: qHTS for the HT-1080-IDH1KD cell line | HT-1080 IDH1 knockdown viability, ATP luminescence, 48 h | Potency, µM (top dose mostly 46.1 µM), most hits filed as cytotoxic | actives 2% (n = 360,000)
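% activity derives from luminescence (CellTiter-Glo), normalised to DMSO and no-cell wells. HT-1080-IDH1KD cells, 750/well, had 48 h compound exposure at 37 °C.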
DT40 TDP1 CPT: qHTS for Inhibitors of human tyrosyl-DNA phosphodiesterase 1 (TDP1): qHTS in cells in presence of CPT; chicken DT40 Tdp1-/-;hTDP1 cells + 20 nM CPT, ATP luminescence, 48 h; Potency, µM (top dose mostly 46.2 µM), hits mostly inhibitors; actives 12% (n = 420,000); AID 686979, 2013; also: nearly all actives have a fitted effect of over 55% in size
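Chicken DT40 Tdp1-/- cells complemented with human TDP1, 400 cells/well, exposed to compounds plus 20 nM camptothecin for at least 48 h at 37 C; viability read as ATP content by CellTiter-Glo luminescence.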
TDP1 cell noCPT: qHTS for Inhibitors of human tyrosyl-DNA phosphodiesterase 1 (TDP1): qHTS in cells in absence of CPT. DT40 Tdp1-/- hTDP1 cells, no CPT, ATP luminescence, 48 h. Potency, µM (series often up to 46.2 µM), hits mostly inhibitors. actives 15% (n = 420,000). AID 686978, 2013; also: nearly all actives have a fitted effect of over 55% in size
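Seeded 400 DT40-hTDP1 cells/well (vehicle DMSO, no 20 nM CPT); pinned compounds; ≥48 hr at 37 °C; CellTiter-Glo luminescence as viability measure.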
IL1B secr inh: qHTS for Inhibitors of Inflammasome Signaling: IL-1-beta AlphaLISA Primary Screen | THP-1 LPS/ATP IL-1B secretion, AlphaLISA, 16 h; active compounds read low | activity change, % at 57.5 µM | actives 4.7% (n = 360,000) | AID 743279, 2014; in the data active = activity change below about -50%; inconclusive = mostly about -30% to -49%
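Secreted IL-1B measured by AlphaLISA bead assay after 16 h compound exposure of THP-1 cells; compounds (final up to 57.5 uM) added 1 h before LPS (250 ng/mL) and ATP (1.25 mM) stimulation; lower signal means less secretion.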
ELG1 DNA repair: qHTS screen for small molecules that inhibit ELG1-dependent DNA repair in human embryonic kidney (HEK293T) cells expressing luciferase-tagged ELG1; HEK293T ELG1-luciferase reporter, luminescence, 16 h; DNA damage induced by 5-fluorouridine; Potency, µM (series often up to 46.1 µM), actives largely listed as inhibitors; actives 2.3% (n = 330,000); AID 504467, 2011; also: nearly all actives have a fitted effect of over 55% in size
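Reporter activity after DNA damage by 5-fluorouridine is monitored. Compound-treated cells incubate 16 hr at 37 °C, then ONE-Glo is added for 30 min before luminescence reading.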
Numbers stand for hits; – = inactive; ? = inconclusive; · = no result shown; [ ] = another dose, or the depositor's remark. Shown are actives, neighbours in structure and some others; about 19% of the full set was active somewhere. Unless noted, calls follow the shape of the dose curve; as a rule, active = well fitted curve in the direction sought with a large enough effect; inconclusive = small, poorly fitted or top-dose-only effect, or another doubt; inactive = no such curve, though single readings can be large; an effect the other way counts as inactive or inconclusive.

SMILES | HT1080NT lethal | HT1080 IDH1KD tx | DT40 TDP1 CPT | TDP1 cell noCPT | IL1B secr inh | ELG1 DNA repair
COc1ccc(/C=C/C(=O)N2CCc3c(cnc(C)c3CNS(=O)(=O)c3cccs3)C2)cc1 | · | · | –[9.04 µM] | ? | · | ·
O=C(CCCn1ccc2cc(S(=O)(=O)N3CCCC3)ccc21)NCc1ccc(Cl)cc1 | · | · | 4.6µM | 2.3µM | · | ·
COc1ccc(-n2c(=O)c3c4c(sc3n(Cc3ccccc3Cl)c2=O)CCC4)c(OC)c1 | · | · | ? | 21µM | · | ·
Oc1ccc(C[C@H]2CNCCN2CCC23CC4CC(CC(C4)C2)C3)cc1 | 16.4µM | ? | 18.4µM | 16.4µM | ? | –
COc1ccc(CNC(=O)C(C)Sc2nc3ccccc3c(=O)n2CC2CCCO2)cc1 (centres undefined) | – | – | – | – | – | –
C=CCN1CC(=O)N2C(c3ccccc3)c3[nH]c4ccccc4c3C[C@H]2C1=O (some centres undefined) | – | – | ? | 18µM | – | –
CCCCNC(=O)c1sc2nc(C)cc(COC)c2c1-n1cccc1 | – | – | 16µM | 26µM | – | ?
CCOc1ccccc1CN1CCNC(=O)C1CC(=O)NCCc1ccccn1 (centres undefined) | – | – | – | – | – | –
Cn1c(=O)c(-c2ccccc2)nc2cnc(OCc3ccccc3)nc21 | · | · | – | – | · | ·
COc1ccc(NS(=O)(=O)c2ccc3[nH]c4c(c3c2)CCCC4)c(OC)c1 | · | · | 21µM | 21µM | · | ·
CC(C)(C)c1ccccc1NC(=O)CSc1nc(-c2cccs2)cc(C(F)(F)F)n1 | · | · | 21µM | ? | · | ·
CCOc1ccc(S(=O)(=O)N2CCC(C(=O)NCc3ccccc3CN3CCCC3)CC2)cc1 | –[9.24 µM] | – | – | – | – | –
CCn1c(C)nc2cc(C(=O)N/N=C/c3ccccc3C)ccc21 | – | – | – | – | ? | ?
COCOCCn1cc(CN2CCS(=O)(=O)N(Cc3ccc(-c4ccc(Cl)nc4)cc3)C(C(C)C)C2=O)nn1 (centres undefined) | – | – | 7.3µM | – | – | ·
O=C(CSc1ncc(-c2ccc(F)cc2)n1Cc1ccco1)Nc1nccs1 | – | – | ? | 21µM | – | –
CCCc1ccc(C(O)c2ncc(-c3ccccc3F)[nH]2)cc1 (centres undefined) | – | ? | 18.4µM | ? | – | ·
COc1cccc(C2c3[nH]c4ccccc4c3C[C@H]3C(=O)N(CCCOC(C)C)CC(=O)N23)c1 (some centres undefined) | – | – | – | – | – | –
CC(=O)N(C)c1ccc(NC(=O)Cc2cccc3ccccc23)cc1 | – | – | – | – | – | ·
CCc1cccc(C)c1NC(=O)CN1C(=O)c2c(c3ccccc3n2C)C1c1ccc(OC)cc1 (centres undefined) | · | · | ? | 29µM | · | ·
COc1ccc(CCNC(=O)Cn2ncc3c(C)n(Cc4ccccc4F)c(C)c3c2=O)cc1OC | · | · | – | – | · | ·
CC(C)[C@H](NC(=O)[C@@H]1Cc2c([nH]c3ccccc23)C2c3ccccc3C(=O)N21)C(=O)N1CCC[C@@H]1C(=O)O (some centres undefined) | – | – | – | – | – | ?
Cc1nnc(SCC(=O)Nc2cc(-c3cc(C)c(C)cc3C)nn2-c2ccccc2)s1 | – | – | 21µM | 12µM | – | ?
CN(CC(=O)Nc1ccc(Cl)c(Cl)c1)C(=O)C12CC3CC(CC(C3)C1)C2 | – | – | ? | ? | -54 | –
COc1ccc(CCNC(=O)c2ccc(Cl)cc2)cc1 | – | – | ? | – | – | –
O=C(c1ccc2c3n(nc2c1)-c1ccccc1CO3)N1CCOCC1 | 8.2µM | 23µM | 8.2µM | 9.2µM | – | ?
CNC(=O)c1c(NC(=O)c2ccc(S(=O)(=O)N3CCC(C)CC3)cc2)sc2c1CCC2 | · | · | ? | 23µM | · | ·
COCc1cc(C)nc2sc3c(c12)NC(c1ccc(O)cc1)N(c1ccc(C)cc1)C3=O (centres undefined) | · | · | 18µM | 18µM | · | ·
CCN(CC)C(=O)CSc1ncnc2sccc12 | – | – | – | – | – | ?
COc1ccccc1-c1ccc(SCc2ccccc2F)nn1 | – | – | – | ? | -60 | ?
